The target of assay [1] is Cell division control protein 42 homolog (Homo sapiens) (UniProt P60953). Briefly: activated mutant Cdc42 GTP-binding inhibitors, dose response, biochemical, multiplex bead flow cytometry, Bodipy-FL-GTP (AID 1333;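 active = fitted half-maximal concentration within the tested dose range, moderate curve steepness, a statistically real signal drop, and little compound fluorescence or tag-binding interference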).
Assay [2] has the same target. Description: wildtype Cdc42 GTP-binding inhibitors, dose response, biochemical, multiplex bead flow cytometry, Bodipy-FL-GTP (AID 1334;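 active = fitted half-maximal concentration within the tested range, moderate curve steepness, significant signal drop, and little compound fluorescence or bead-linkage interference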). The settings on record: bead-based flow cytometry, Bodipy-FL-GTP binding to GST-Cdc42; at 100 µM (top of the series) unless noted.
Assay [3] concerns the target GTPase HRas (Homo sapiens) (UniProt P01112). Briefly: inhibitors of GTP binding to wildtype Ras, dose response, biochemical, multiplex bead flow cytometry (AID 1335;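 active = fitted half-maximal concentration within 10 nM to 100 µM, steepness 0.5 to 2, significant signal drop, low assay interference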). The settings on record: bead-based flow cytometry, Bodipy-GTP binding to GST-Ras; at 100 µM (top of the series) unless noted.
Assay [4] concerns Ras-related protein Rab-7a (dog), GTP binding. Description: Rab7 GTP binding inhibitors, potency, dose response, biochemical, wildtype, multiplex bead flow cytometry (AID 1336; call rule not given here). In general terms: In flow cytometry, cells or beads pass a laser one at a time.
The target of assay [5] is Ras-related C3 botulinum toxin substrate 1 (Homo sapiens) (UniProt P63000). Description: wildtype Rac1 GTP binding inhibitors, dose response, biochemical, multiplex bead flow cytometry (AID 1340). The settings on record: GST-Rac1 beads, Bodipy-FL-GTP binding; at 100 µM (top of the series) unless noted.
The target in assay [6] is GTPase HRas (Homo sapiens) (UniProt P01112). Description: activated Ras mutant GTP binding inhibitors, dose response, biochemical, multiplex bead flow cytometry (AID 1341;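 active = dose-response curve with midpoint inside the tested range, moderate steepness, significant amplitude and little compound fluorescence or bead-attachment interference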;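 note: GST-tagged constitutively activated Ras mutant immobilized on beads and multiplexed with other GTPases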).
Chain of GTPase HRas (Homo sapiens) (P01112 whole entry, looked up): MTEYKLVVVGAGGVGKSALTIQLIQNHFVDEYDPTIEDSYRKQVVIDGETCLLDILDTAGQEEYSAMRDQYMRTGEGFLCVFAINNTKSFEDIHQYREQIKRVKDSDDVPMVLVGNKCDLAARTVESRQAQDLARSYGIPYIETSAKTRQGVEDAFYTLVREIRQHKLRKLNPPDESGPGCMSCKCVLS

For part of these data: Results with a measured potency or affinity are listed apart. Calls of active or inactive are those of the source.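 Rule for the calls, unless noted: active = dose curve with midpoint inside tested range, moderate steepness, plateau gap beyond fit error, low compound glow and bead-link interference; inactive = the rest.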

Chain of Cell division control protein 42 homolog (Homo sapiens) (P60953 whole entry, looked up): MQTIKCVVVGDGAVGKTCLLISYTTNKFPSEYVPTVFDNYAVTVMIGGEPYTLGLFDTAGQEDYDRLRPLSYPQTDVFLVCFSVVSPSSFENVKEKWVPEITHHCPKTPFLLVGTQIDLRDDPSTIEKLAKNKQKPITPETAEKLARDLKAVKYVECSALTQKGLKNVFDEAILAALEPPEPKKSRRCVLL

`C=CCc1ccc(OCc2ccc(C(=O)O)o2)c(OC)c1`: the compound was called inactive in assay [1], in assay [4] and in assay [6]. Moreover, in assay [2], the fluorescence, percent of control (lower = inhibition) was found to be 58.9%. This compound also gave a GTP binding, percent of control in assay [3] of 86.5%. Further, the GTP binding signal, raw median fluorescence (lower = inhibition) (MCF (arbitrary fluorescence units)) in assay [5] is 31.4.

For the compound `Cc1ccc(NC(=O)CN2C(=O)S/C(=C\c3ccc(-c4cccc(C(=O)O)c4C)o3)C2=O)cc1C`, the call in assay [1], in assay [4] and in assay [6] was inactive. Further, the fluorescence, percent of control (lower = inhibition) in assay [2] amounted to 107%. In assay [3], the GTP binding, percent of control was found to be 149%. Besides, the GTP binding signal, raw median fluorescence (lower = inhibition) (MCF (arbitrary fluorescence units)) in assay [5] worked out at 265.

On to `CN(/N=C/c1cccnc1)C1=NS(=O)(=O)c2ccccc21`, for which the compound was classed as inactive in assay [1], in assay [4] and in assay [6]. The fluorescence, percent of control (lower = inhibition) in assay [2] is 36.2%. This compound also had a GTP binding, percent of control in assay [3] of 50.7%. The GTP binding signal, raw median fluorescence (lower = inhibition) (MCF (arbitrary fluorescence units)) in assay [5] amounted to 137.

Turning to `O=C(O)c1cccc(NCc2ccc3c(c2)OCO3)c1`, the compound was classed as inactive in assay [1], in assay [4] and in assay [6]. The fluorescence, percent of control (lower = inhibition) in assay [2] was 64.9%. In assay [3], this compound yielded a GTP binding, percent of control of 88.8%. Further, in assay [5], the GTP binding signal, raw median fluorescence (lower = inhibition) (MCF (arbitrary fluorescence units)) stood at 41.9.

For `COc1cccc(-n2c(SCC(=O)NCCC3=CCCCC3)nc3n[nH]c(C)c3c2=N)c1`, the call in assay [1], in assay [4] and in assay [6] was inactive. The fluorescence, percent of control (lower = inhibition) in assay [2] was 70.4%. The GTP binding, percent of control in assay [3] was 132%. This compound gave a GTP binding signal, raw median fluorescence (lower = inhibition) (MCF (arbitrary fluorescence units)) in assay [5] of 140.

Take `Cc1ccccc1/C=C1\SC(=S)N(/N=C/c2cc([N+](=O)[O-])ccc2O)C1=O`: the result in assay [1], in assay [4] and in assay [6] was inactive. In addition, the fluorescence, percent of control (lower = inhibition) in assay [2] amounted to 34.1%. The compound also came in with a GTP binding, percent of control in assay [3] of 81.2%. This compound showed a GTP binding signal, raw median fluorescence (lower = inhibition) (MCF (arbitrary fluorescence units)) in assay [5] of 228.

Turning to `COc1ccc(N(CC(=O)Nc2cccc(C)c2C)S(=O)(=O)c2c(C)n[nH]c2C)cc1`, the compound was classed as inactive in assay [1], in assay [4] and in assay [6]. In assay [2], the fluorescence, percent of control (lower = inhibition) stood at 33.4%. In addition, the GTP binding, percent of control in assay [3] was 74.3%. In assay [5], this compound registered a GTP binding signal, raw median fluorescence (lower = inhibition) (MCF (arbitrary fluorescence units)) of 170.

As for `Cn1nc([N+](=O)[O-])c(C(C#N)c2ccccn2)c(Cl)c1=O` (stereo not given), the compound was classed as inactive in assay [1], in assay [4] and in assay [6]. For the same compound, the fluorescence, percent of control (lower = inhibition) in assay [2] is 24%. In assay [3], this compound gave a GTP binding, percent of control of 74.7%. The GTP binding signal, raw median fluorescence (lower = inhibition) (MCF (arbitrary fluorescence units)) in assay [5] is 201.

Turning to `COc1cc(/C=C/C(=O)Nc2ccc3nc4n(c(=O)c3c2)CCCC4)cc(OC)c1OC`, the result in assay [1], in assay [4] and in assay [6] was inactive. Moreover, the fluorescence, percent of control (lower = inhibition) in assay [2] stood at 32.7%. The GTP binding, percent of control in assay [3] is 72%. This compound also had a GTP binding signal, raw median fluorescence (lower = inhibition) (MCF (arbitrary fluorescence units)) in assay [5] of 200.

In the case of `O=C1CC(c2ccc(F)cc2)Sc2ccccc2N1` (stereo not given), the compound was classed as inactive in assay [1], in assay [4] and in assay [6]. Besides, the fluorescence, percent of control (lower = inhibition) in assay [2] is 101%. This compound also showed a GTP binding, percent of control in assay [3] of 170%. The compound further came in with a GTP binding signal, raw median fluorescence (lower = inhibition) (MCF (arbitrary fluorescence units)) in assay [5] of 207.

Turning to `O=C(Cn1cnc2cc([N+](=O)[O-])ccc2c1=O)NCCc1ccc(F)cc1`, the result in assay [1], in assay [4] and in assay [6] was inactive. Further, the fluorescence, percent of control (lower = inhibition) in assay [2] is 35.9%. Moreover, in assay [3], the GTP binding, percent of control was 80.9%. The GTP binding signal, raw median fluorescence (lower = inhibition) (MCF (arbitrary fluorescence units)) in assay [5] came out at 182.

Consider `COc1cc2[nH]c(=S)nc(NCc3cccs3)c2cc1OC`, for which the compound was classed as inactive in assay [1], in assay [4] and in assay [6]. Moreover, the fluorescence, percent of control (lower = inhibition) in assay [2] turned out to be 29.5%. In assay [3], this compound came in with a GTP binding, percent of control of 67.6%. Moreover, in assay [5], the GTP binding signal, raw median fluorescence (lower = inhibition) (MCF (arbitrary fluorescence units)) worked out at 161.

Consider `FC(F)(F)c1cccc(NC(=S)NNC(=S)NCc2ccccc2)c1`, for which the compound was classed as inactive in assay [1], in assay [4] and in assay [6]. For the same compound, the fluorescence, percent of control (lower = inhibition) in assay [2] came to 30.7%. This compound also returned a GTP binding, percent of control in assay [3] of 81.8%. For the same compound, the GTP binding signal, raw median fluorescence (lower = inhibition) (MCF (arbitrary fluorescence units)) in assay [5] was found to be 222.

Consider `Cc1cc(C(=O)NNC(=S)NC(C)c2ccccc2)c2ccccc2n1` (stereo not given), for which the outcome in assay [1], in assay [4] and in assay [6] was inactive. For the same compound, the fluorescence, percent of control (lower = inhibition) in assay [2] was determined as 95.6%. Further, the GTP binding, percent of control in assay [3] was determined as 177%. The compound further showed a GTP binding signal, raw median fluorescence (lower = inhibition) (MCF (arbitrary fluorescence units)) in assay [5] of 197.

`Cc1ccc(C(=O)c2ccccc2C(=O)O)cc1C`: the result in assay [1], in assay [4] and in assay [6] was inactive. Also, the fluorescence, percent of control (lower = inhibition) in assay [2] amounted to 113%. In assay [3], this compound had a GTP binding, percent of control of 141%. Also, in assay [5], the GTP binding signal, raw median fluorescence (lower = inhibition) (MCF (arbitrary fluorescence units)) was 93.5.

These data come from PubChem BioAssay.
